Here are results for ten compounds from PubChem BioAssay (Tox21).

Inconclusive results are not listed. Calls of active or inactive are those of the source. Unless noted, the call rests on the fitted dose curve; in most records, active means well fitted curve in the direction sought with a large enough effect in the repeat runs; inconclusive means weak or mixed curves; inactive means no such curve, though single readings can be large; an effect the other way counts as inactive or inconclusive.

Test [1] in a line: qHTS assay to identify small molecule antagonists of the sonic hedgehog signaling (Shh) pathway (AID 1259369; calls by dose curve; further: nearly all actives have a fitted effect of over 45% in size; further: potency means the concentration at half of the fitted maximal effect). The gist of the method:
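Inhibition of Shh signalling is measured as reduced Gli1-response-element firefly luciferase output in an NIH/3T3-derived stable reporter clone stimulated with conditioned medium for 24hr.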
A general note: In qHTS, concentration-response curves come from the screen itself.

Test [2] is described as follows: qHTS assay to identify small molecule agonists of the estrogen receptor beta (ER-beta) signaling pathway - cell viability counter screen (AID 1259380). Further: nearly all actives have a fitted effect of over 30% in size. Further: potency means the concentration at half of the fitted maximal effect. The gist of the method:
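Same-well viability counter screen. Cells: ER-beta-UAS-bla HEK293T, plated 6 hr before compound, in 2% charcoal-stripped FBS. Compound exposure 16 hr, 37C; viability by CellTiter-Glo luminescence after 30 min at room temperature.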

Test [3] can be described thus: qHTS assay to identify small molecule agonists or antagonists of the thyroid stimulating hormone receptor (TSHR) signaling pathway - wild type cell line counter screen (AID 1259384; calls by dose curve). The gist of the method:
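Wild-type Hek293 cells, 800/well, 18 h at 37C, then compound with Ro20-1724 for 30 min RT. cAMP by HTRF (cAMP-d2/anti-cAMP cryptate), 1 h RT, fluorescence read. 15 concentrations, triplicates.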

The target of test [4] is Thyrotropin receptor (Homo sapiens) (UniProt P16473). As to the kind of experiment: qHTS assay to identify small molecule antagonists of the thyroid stimulating hormone receptor (TSHR) signaling pathway (AID 1259385; calls by dose curve; further: nearly all actives have a fitted effect of over 20% in size). The gist of the method:
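TSHR-HEK293 cells (800/well) plated 18 h, then compounds with Ro20-1724 and TSH at 1.5 ng/mL final, 30 min at room temperature. cAMP quantified by HTRF (cAMP-d2/anti-cAMP-cryptate, 1 h); 15 concentrations in triplicate.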

Test [5] in a line: qHTS assay to identify small molecule agonists of the estrogen receptor alpha (ER-alpha) signaling pathway in the presence of an antagonist - cell viability counter screen (AID 1259386).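 Further: series mostly up to about 92 µM; cells exposed to compounds for 22 h at 37 °C before the viability read; nearly all actives have a fitted effect of over 30% in size.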 The essentials: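 Cells are starved of estrogens for 5 days in charcoal-stripped serum, seeded for 24hr and co-treated with ICI-182,780 (10.0nM final) and test compounds. After 22hr at 37C, viability is read as CellTiter-Fluor fluorescence.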

Test [6] has as its target Progesterone receptor (Homo sapiens) (UniProt P06401). As to the kind of experiment: qHTS assay to identify small molecule agonists of the progesterone receptor (PR) signaling pathway (AID 1346784; calls by dose curve; further: nearly all actives have a fitted effect of over 30% in size). The gist of the method: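 Agonist qHTS: compounds pinned onto 3,000 PR-UAS-bla HEK 293T cells per well in charcoal-stripped serum medium, 16hr at 37C, then beta-lactamase activity measured by LiveBLAzer FRET fluorescence after 2 hours at room temperature.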

A short description of test [7]: qHTS assay to identify small molecule antagonists of the TGF-beta/Smad signaling pathway - cell viability counter screen (AID 1346824). Further: nearly all actives have a fitted effect of over 50% in size. The essentials: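 SBE-bla HEK 293T cells, incubated overnight, then compound plus 0.25 ng/mL TGF-beta1 (stock added) for 5 hr at 37 C. Viability was read in the same wells by CellTiter-Glo luminescence after 30 min at room temperature.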

Test [8] can be described thus: qHTS assay to identify small molecule agonists of the TGF-beta/Smad signaling pathway - cell viability counter screen (AID 1346829). Further: top concentration of the series differs between compounds; nearly all actives have a fitted effect of over 45% in size. The essentials: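 Luminescence from CellTiter-Glo, read after a 30 min room-temperature incubation, gives cell viability of SBE-bla HEK 293T cells treated 5 hr with compounds at 37 C.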
Test [9] is described as follows: qHTS assay to identify small molecule agonists of the TGF-beta/Smad signaling pathway (AID 1346859; active means well fitted activation curve with a large enough effect in the signal ratio in the repeat runs, not every such curve was filed as active; the % refers to the signal ratio; further: series mostly up to about 77 µM). The essentials: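 Fluorescence (ex 405 nm; em 460 and 530 nm) was read 2 h after LiveBLAzer FRET substrate at RT. The preceding compound treatment of overnight-plated SBE-bla HEK293T cells lasted 5 h at 37 C.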
The target in test [10] is Estrogen receptor beta (Homo sapiens) (UniProt Q92731). As to the kind of experiment: qHTS assay to identify small molecule agonists of the estrogen receptor beta (ER-beta) signaling pathway (AID 1259377; active means well fitted activation curve with a large enough effect in the signal ratio in the repeat runs, not every such curve was filed as active; the % refers to the signal ratio; further: potency means the concentration at half of the fitted maximal effect). The gist of the method:
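Ratiometric beta-lactamase FRET read-out came after 2 h substrate loading at room temperature. It followed 16 h compound treatment at 37C of GripTite HEK293T cells carrying a UAS-bla reporter, plated in 2% charcoal-stripped FBS medium.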

For test [11] the target is unchanged. As to the kind of experiment: qHTS assay to identify small molecule antagonists of the estrogen receptor beta (ER-beta) signaling pathway (AID 1259378; active means well fitted inhibition curve with a large enough effect in the signal ratio in the repeat runs, not every such curve was filed as active; the % refers to the signal ratio). The gist of the method:
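ER-beta-UAS-bla HEK293T cells in 2% charcoal-stripped FBS medium treated with compound plus 1nM final 17-beta-estradiol for 16 hr at 37C. Beta-lactamase reporter read by FRET substrate fluorescence after 2 hours at room temperature.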

The nature of test [12]: qHTS assay to identify small molecule antagonists of the estrogen receptor beta (ER-beta) signaling pathway - cell viability counter screen (AID 1259382). Further: series mostly up to about 92 µM; nearly all actives have a fitted effect of over 55% in size. The gist of the method:
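Following a 6 hr plating period, HEK293T cells carrying a UAS-driven beta-lactamase reporter under ER-beta control received compounds and 1nM E2 (final). After 16 hr at 37C and 2 hr substrate loading, CellTiter-Glo luminescence indicated viability.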

Test [13] in a line: qHTS assay to identify small molecule agonists of the progesterone receptor (PR) signaling pathway - cell viability counter screen (AID 1346799; calls by dose curve; further: nearly all actives have a fitted effect of over 45% in size). The essentials: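 Cytotoxicity measured by CellTiter-Glo luminescence (30 min, RT) in the same wells as the PR beta-lactamase agonist read. Those HEK293T cells had 16 h compound treatment at 37 C in 2% charcoal-stripped FBS medium.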

Test [14] has as its target Thyrotropin-releasing hormone receptor (Homo sapiens) (UniProt P34981). As to the kind of experiment: qHTS assay to identify small molecule antagonists of the thyrotropin-releasing hormone receptor (TRHR) signaling pathway (AID 1346877; active means well fitted inhibition curve with a large enough effect in the repeat runs, not every such curve was filed as active; further: series mostly up to about 51 µM). The gist of the method:
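Cells (TRHR-HEK293) are plated and kept 18 h at 37 °C/5% CO2. A calcium-sensitive dye is added for 2 h, compound follows for 5 min at room temperature, and TRH is then given at 1 nM final.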

The nature of test [15]: qHTS assay to identify small molecule agonists of the androgen receptor (AR) signaling pathway in the presence of an antagonist - cell viability counter screen (AID 1259379).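 Further: MDA-kb2 human breast cancer cells carrying an MMTV luciferase reporter; series mostly up to about 92 µM; nearly all actives have a fitted effect of over 25% in size.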 The essentials: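 Fluorescence from CellTiter-Fluor, added after 15 hr and read 1 hr later, gave cell viability. Cells were MDA-kb2 exposed to compounds (15 concentrations) in the presence of 3.0uM nilutamide at 37C, 0% CO2.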

A short description of test [16]: qHTS assay to identify small molecule antagonists of the progesterone receptor (PR) signaling pathway - cell viability counter screen (AID 1346798). Further: series mostly up to about 92 µM; nearly all actives have a fitted effect of over 50% in size. The essentials:
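Cytotoxicity read as CellTiter-Glo luminescence (30 min, room temperature) in the same wells as the beta-lactamase readout. HEK293T PR-UAS-bla cells in charcoal-stripped 2% FBS received compound and R5020, then 16 h at 37C, 5% CO2.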

Test [17] concerns the target Thyrotropin-releasing hormone receptor (Homo sapiens) (UniProt P34981). As to the kind of experiment: qHTS assay to identify small molecule agonists of the thyrotropin-releasing hormone receptor (TRHR) signaling pathway (AID 1346891; calls by dose curve; further: series mostly up to about 58 µM). The gist of the method:
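Agonist-mode intracellular calcium readout: kinetic fluorescence over 3 min at 1 s intervals after compound addition to TRHR-HEK293 cells (18 h seeded, 2 h dye-loaded at 37 C). Fifteen concentrations, triplicates.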

Test [18] has as its target Androgen receptor (Homo sapiens) (UniProt P10275). As to the kind of experiment: qHTS assay to identify small molecule agonists of the androgen receptor (AR) signaling pathway in the presence of an antagonist (AID 1259381; calls by dose curve; further: nearly all actives have a fitted effect of over 15% in size). The essentials:
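Cells are MDA-kb2 (human breast carcinoma, MMTV-luc, AR/GR responsive). Nilutamide is present at 3.0uM final throughout; compounds are added at 15 concentrations and incubated 16hr at 37C before ONE-Glo luminescence detection.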

The target in test [19] is Estrogen receptor (Homo sapiens) (UniProt P03372). As to the kind of experiment: qHTS assay to identify small molecule agonists of the estrogen receptor alpha (ER-alpha) signaling pathway in the presence of an antagonist (AID 1259383; calls by dose curve; further: nearly all actives have a fitted effect of over 15% in size; further: potency means the concentration at half of the fitted maximal effect; on activation: top concentration of the series differs between compounds). The gist of the method: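 Cells are hormone-deprived for 5 days (charcoal-stripped FBS, no phenol red), plated for 24hr, spiked with 10.0nM ICI-182,780, then dosed at 15 concentrations. After 22hr at 37C, ONE-Glo luminescence reports ERE-luciferase activity.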
Sequence of Estrogen receptor (Homo sapiens) (P03372 whole entry, looked up): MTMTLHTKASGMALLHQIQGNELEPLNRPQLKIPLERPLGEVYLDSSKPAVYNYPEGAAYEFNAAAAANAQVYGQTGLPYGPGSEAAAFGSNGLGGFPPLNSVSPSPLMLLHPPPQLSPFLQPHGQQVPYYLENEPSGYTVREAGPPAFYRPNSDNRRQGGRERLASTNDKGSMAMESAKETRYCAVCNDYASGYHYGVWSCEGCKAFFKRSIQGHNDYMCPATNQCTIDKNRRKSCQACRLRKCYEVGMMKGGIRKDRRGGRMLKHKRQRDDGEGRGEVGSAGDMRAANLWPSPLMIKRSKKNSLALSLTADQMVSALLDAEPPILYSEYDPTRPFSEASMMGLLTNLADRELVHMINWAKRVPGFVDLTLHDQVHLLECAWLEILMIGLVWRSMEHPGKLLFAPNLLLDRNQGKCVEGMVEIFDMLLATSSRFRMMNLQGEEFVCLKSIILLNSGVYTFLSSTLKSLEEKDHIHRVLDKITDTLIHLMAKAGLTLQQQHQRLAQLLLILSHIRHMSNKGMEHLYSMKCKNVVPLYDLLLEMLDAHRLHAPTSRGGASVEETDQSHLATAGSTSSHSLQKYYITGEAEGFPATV

For test [20], the target named is Progesterone receptor (Homo sapiens) (UniProt P06401). As to the kind of experiment: qHTS assay to identify small molecule antagonists of the progesterone receptor (PR) signaling pathway (AID 1346795; active means well fitted inhibition curve with a large enough effect in the signal ratio in the repeat runs, not every such curve was filed as active; the % refers to the signal ratio; further: potency means the concentration at half of the fitted maximal effect). The gist of the method:
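Antagonist mode with agonist R5020 at 1 nM final and 16 hr incubation at 37C. Reporter was beta-lactamase driven by UAS in HEK293T (PR-UAS-bla), 2% charcoal-stripped serum; signal from LiveBLAzer FRET substrate, 2 hr at room temperature.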

Sequence of Thyrotropin receptor (Homo sapiens) (P16473 whole entry, looked up): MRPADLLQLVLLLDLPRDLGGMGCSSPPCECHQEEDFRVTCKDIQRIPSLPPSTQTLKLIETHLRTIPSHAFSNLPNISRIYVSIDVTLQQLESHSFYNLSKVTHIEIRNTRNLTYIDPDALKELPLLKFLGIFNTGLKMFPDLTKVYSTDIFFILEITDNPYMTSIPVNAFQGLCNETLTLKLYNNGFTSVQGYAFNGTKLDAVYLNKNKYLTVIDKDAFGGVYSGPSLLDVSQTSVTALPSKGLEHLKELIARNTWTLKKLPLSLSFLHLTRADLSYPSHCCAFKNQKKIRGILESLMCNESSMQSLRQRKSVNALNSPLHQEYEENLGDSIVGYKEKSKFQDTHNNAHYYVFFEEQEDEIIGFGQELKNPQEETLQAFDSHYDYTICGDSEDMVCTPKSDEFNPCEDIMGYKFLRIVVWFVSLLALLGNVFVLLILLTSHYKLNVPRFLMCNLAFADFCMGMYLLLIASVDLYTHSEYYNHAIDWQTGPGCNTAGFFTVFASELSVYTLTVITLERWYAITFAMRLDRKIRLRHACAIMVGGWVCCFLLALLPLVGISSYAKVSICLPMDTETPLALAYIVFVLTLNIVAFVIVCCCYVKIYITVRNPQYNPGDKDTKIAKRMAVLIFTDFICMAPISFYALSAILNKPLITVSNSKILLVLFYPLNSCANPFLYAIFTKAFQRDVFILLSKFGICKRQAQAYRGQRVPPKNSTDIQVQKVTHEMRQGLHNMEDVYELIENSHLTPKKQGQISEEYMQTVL
Sequence of Thyrotropin-releasing hormone receptor (Homo sapiens) (P34981 whole entry, looked up): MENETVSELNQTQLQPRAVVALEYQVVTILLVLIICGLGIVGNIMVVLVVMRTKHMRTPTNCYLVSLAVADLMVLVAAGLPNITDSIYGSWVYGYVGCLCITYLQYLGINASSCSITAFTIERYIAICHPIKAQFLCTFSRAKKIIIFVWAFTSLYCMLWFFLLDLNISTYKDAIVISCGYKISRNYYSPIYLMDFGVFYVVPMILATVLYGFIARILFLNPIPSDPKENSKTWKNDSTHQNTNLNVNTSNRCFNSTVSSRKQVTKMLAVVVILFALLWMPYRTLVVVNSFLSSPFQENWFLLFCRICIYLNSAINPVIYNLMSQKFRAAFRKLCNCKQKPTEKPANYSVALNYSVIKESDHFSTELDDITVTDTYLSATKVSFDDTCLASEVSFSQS
Sequence of Androgen receptor (Homo sapiens) (P10275 whole entry, looked up): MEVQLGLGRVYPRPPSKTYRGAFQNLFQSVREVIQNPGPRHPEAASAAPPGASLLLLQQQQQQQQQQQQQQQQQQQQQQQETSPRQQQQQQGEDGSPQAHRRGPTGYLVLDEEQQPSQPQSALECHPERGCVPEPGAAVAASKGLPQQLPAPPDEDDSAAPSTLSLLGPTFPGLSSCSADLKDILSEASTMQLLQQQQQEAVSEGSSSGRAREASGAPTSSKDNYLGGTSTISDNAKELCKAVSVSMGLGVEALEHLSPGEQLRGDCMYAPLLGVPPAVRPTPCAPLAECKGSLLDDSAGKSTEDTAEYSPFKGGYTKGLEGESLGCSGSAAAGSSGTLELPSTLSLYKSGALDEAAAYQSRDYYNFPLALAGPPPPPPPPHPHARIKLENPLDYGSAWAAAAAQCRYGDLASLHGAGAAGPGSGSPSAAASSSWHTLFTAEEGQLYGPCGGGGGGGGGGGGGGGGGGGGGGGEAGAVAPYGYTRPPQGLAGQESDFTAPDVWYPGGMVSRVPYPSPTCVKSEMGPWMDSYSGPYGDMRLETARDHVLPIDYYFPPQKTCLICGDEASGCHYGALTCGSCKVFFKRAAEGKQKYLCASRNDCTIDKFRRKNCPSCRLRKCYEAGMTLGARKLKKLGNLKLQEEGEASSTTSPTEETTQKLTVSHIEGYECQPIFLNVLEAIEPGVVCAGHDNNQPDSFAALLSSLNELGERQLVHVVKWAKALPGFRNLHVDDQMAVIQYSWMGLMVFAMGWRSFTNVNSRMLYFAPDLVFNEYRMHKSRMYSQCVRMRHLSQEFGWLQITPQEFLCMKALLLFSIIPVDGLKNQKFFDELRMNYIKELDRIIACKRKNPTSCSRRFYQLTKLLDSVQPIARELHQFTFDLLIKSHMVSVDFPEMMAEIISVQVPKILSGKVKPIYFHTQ
Sequence of Progesterone receptor (Homo sapiens) (P06401 whole entry, looked up): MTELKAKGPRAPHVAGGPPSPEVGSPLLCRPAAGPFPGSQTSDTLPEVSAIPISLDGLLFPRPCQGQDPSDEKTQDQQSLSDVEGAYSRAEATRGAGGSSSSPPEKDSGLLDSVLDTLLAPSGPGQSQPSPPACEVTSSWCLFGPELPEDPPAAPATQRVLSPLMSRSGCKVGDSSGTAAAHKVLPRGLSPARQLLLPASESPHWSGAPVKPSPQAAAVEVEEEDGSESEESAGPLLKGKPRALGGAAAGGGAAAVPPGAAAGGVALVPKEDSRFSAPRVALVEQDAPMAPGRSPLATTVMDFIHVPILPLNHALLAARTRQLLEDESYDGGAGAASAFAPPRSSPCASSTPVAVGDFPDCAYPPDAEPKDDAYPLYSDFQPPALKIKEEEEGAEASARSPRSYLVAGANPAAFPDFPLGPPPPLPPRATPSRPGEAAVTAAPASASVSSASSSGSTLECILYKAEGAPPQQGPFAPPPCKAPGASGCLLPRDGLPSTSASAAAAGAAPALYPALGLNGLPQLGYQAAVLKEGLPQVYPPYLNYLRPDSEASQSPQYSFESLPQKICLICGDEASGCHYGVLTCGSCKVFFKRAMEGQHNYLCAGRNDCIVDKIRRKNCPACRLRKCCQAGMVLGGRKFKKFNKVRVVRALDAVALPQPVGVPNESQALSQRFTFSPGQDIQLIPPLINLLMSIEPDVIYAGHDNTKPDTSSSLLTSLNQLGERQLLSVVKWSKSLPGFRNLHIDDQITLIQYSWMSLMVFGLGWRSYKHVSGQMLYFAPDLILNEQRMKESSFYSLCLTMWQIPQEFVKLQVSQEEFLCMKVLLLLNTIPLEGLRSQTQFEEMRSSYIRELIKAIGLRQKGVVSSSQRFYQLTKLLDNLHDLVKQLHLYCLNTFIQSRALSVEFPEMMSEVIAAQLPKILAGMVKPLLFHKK
Sequence of Estrogen receptor beta (Homo sapiens) (Q92731 whole entry, looked up): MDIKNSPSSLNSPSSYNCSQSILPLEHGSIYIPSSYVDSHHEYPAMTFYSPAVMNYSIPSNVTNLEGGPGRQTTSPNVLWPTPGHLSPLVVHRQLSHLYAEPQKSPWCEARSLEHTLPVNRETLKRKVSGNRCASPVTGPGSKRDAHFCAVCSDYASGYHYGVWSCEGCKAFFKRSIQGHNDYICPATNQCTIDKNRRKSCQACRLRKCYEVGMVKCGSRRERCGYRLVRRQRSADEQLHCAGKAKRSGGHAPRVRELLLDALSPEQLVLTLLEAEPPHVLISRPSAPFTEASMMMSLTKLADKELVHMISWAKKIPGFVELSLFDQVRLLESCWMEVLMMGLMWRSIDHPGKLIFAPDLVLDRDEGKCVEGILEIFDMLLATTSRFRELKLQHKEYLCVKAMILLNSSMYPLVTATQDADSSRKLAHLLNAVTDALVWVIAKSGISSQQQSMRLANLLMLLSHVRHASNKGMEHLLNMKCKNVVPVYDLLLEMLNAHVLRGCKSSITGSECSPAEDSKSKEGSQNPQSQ

On to `S=C(SSC(=S)N1CCCCC1)N1CCCCC1`, for which the Potency was 5.96 µM (active) in [1] and 0.188 µM (active) in test [2]. The compound was classed as inactive in test [3] and in test [9]. The Potency entry in test [4], in [5], in test [6], in test [7] and in test [8] was “inactive” each time.

Regarding `CC(=O)OC1(c2ccccc2)CCN(CCc2ccccc2)CC1`, the Potency result in test [10], in test [11], in test [12], in test [4], in test [6] and in test [13] was “inactive” throughout. The Potency result in test [7] and in [14] was “inactive” in each case. Also, the compound was classed as inactive in test [3] and in [9].

As for `Oc1ccc2ccc3cccc4ccc1c2c34`, the Potency entry in [10], in [15], in test [12], in test [4], in test [5] and in test [6] was “inactive” each time. Moreover, the Potency entry in [16], in [13], in [7], in [14] and in [17] was “inactive” each time. Further, the Potency in [2] is 12.2 µM (active). Also, the compound was classed as inactive in test [3].

As for `COP(=O)(OC)SCn1c(=O)oc2cc(Cl)cnc21`, the Potency entry in test [1], in test [18], in test [19], in [6], in test [20] and in [16] was “inactive” each time. Moreover, the Potency result in [13] and in test [7] was “inactive” in each case. Also, the compound was classed as inactive in [3] and in test [9].

Turning to `Oc1c(Br)c(Br)c(Br)c(Br)c1Br`, the Potency in test [1] is 19.4 µM (active); in [20], 27.5 µM (active). For the same compound, the Potency result in [18], in test [5], in test [7] and in [8] was “inactive” throughout. Further, the compound was called inactive in [9].

Regarding `CC(Cc1ccc(C(C)(C)C)cc1)CN1C[C@@H](C)O[C@@H](C)C1` (stereo not given in full), the Potency entry in test [10], in test [15], in test [2], in test [12], in test [5] and in [20] was “inactive” in each case. Besides, the Potency entry in test [7] and in test [8] was “inactive” in each case. The compound was classed as inactive in test [3] and in [9].

Regarding `O=S(=O)(c1ccc(Cl)cc1)c1ccc(Cl)cc1`, the Potency result in test [10], in test [15], in [2], in [12], in test [19] and in test [7] was “inactive” throughout. The Potency result in test [8] is “inactive”. In addition, in test [9], the outcome was inactive.

As to `CCN(CC)c1c([N+](=O)[O-])cc(C(F)(F)F)c(N)c1[N+](=O)[O-]`, in [1], the Potency is 9.69 µM (active). Besides, the Potency result in [18], in test [12], in [19], in test [6], in test [7] and in [14] was “inactive” in each case. In test [17], the Potency entry was “inactive”. Besides, the compound was classed as inactive in test [3] and in [9].

With `CC(=O)O[C@H]1CC[C@@]2(C)C(=CC[C@@H]3[C@@H]2CC[C@]2(C)C(=O)CC[C@@H]32)C1`, the Potency is 1.72 µM (active) in test [10], 48.6 µM (active) in [2] and 8.63 µM (active) in [19]. The Potency result in test [15], in [18] and in test [7] was “inactive” in each case. The call in test [3] and in test [9] was inactive.

Consider `CCOP(=S)(OCC)SCCS(=O)(=O)CC`, for which the Potency entry in test [10], in test [15], in [2], in test [12], in test [19] and in test [4] was “inactive” throughout. Moreover, the Potency entry in [5], in test [6], in [16], in [7], in test [8] and in [14] was “inactive” in each case. Also, the outcome in test [3] and in test [9] was inactive. The Potency in test [20] was 48.6 µM (active).
